Bioassay records: PubChem, Sanford-Burnham Center for Chemical Genomics
CYP2C9 activ = CYP2C9 (human) activation | recombinant CYP2C9, luciferin-H conversion, luminescence; hits give high values; factor 1 = untreated enzyme, 0 = blocked | 1.4% of 96,000 active | activation factor at 5 µM | P11712;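 active = activation factor of 2 or more for CYP2C9 at a 5 µM dose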;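 note: 0 = sulfaphenazole-blocked wells and 1 = vehicle-only wells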
Target sequence (P11712 whole entry, looked up): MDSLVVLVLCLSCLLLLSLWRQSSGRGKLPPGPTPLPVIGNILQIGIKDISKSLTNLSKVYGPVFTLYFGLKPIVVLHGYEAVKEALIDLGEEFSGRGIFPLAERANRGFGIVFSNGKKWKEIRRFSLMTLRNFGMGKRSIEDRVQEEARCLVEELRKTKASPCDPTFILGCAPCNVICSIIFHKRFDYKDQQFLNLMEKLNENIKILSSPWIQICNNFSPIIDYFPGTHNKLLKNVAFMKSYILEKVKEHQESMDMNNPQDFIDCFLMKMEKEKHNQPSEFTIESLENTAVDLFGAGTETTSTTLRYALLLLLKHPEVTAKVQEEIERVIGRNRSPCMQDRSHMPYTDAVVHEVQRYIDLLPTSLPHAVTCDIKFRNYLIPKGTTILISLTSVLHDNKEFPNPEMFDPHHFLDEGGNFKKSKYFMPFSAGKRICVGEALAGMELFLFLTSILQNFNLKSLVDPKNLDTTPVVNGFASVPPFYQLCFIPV
CYP2C9 inhib = inhibitors of human CYP2C9; P11712; CYP2C9 Supersomes, luciferin-H conversion, luminescence; inhibition, % at 5 µM; 20% of 96,000 active; AID 777;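 active = blocking of liver enzyme CYP2C9 beyond about 50% at 5 µM, limit read from the data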
CYP2C19 inh = human CYP2C19 inhibition; P33261; CYP2C19 Supersomes, luciferin-H EGE luminescence, 30 min; inhibition, % at 5 µM; 21% of 96,000 active; AID 778;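 active = CYP2C19 inhibition above a set limit at 5 µM in the primary screen, cut at about 50% in these data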;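 note: plate controls were negative control wells for no effect and 2.5 mM tranylcypromine positive control for full effect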
CYP2C19 act = cytochrome P450 2C19 (human) activation. P33261. recombinant CYP2C19, luciferin-H EGE luminescence; hits give high values; 0 = fully inhibited enzyme, 1 = untreated enzyme. 96,000 tested, under 10 active. activation factor at 5 µM;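 active = activation factor of at least 2 at 5 µM in the primary screen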;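 note: 0 = wells with 2.5 mM tranylcypromine and 1 = vehicle-only wells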
PTK2B oligo ant = antagonists of human Pyk2 oligomerization | 0.83% of 99,000 active | z-score (the deposit names both 25 µM and 10 µM) | Q14289 | Q293 cells, Pyk2 FERM NanoBiT luminescence; hits give low values;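 active = Z-score of -3 or lower, scaled per plate to the spread of control and sample wells; inactive = z-score above -3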;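 note: negative z-score means lost luminescence so less FERM oligomerization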
Numbers without * were called inactive; x = no result given. This is a sample that favours compounds with a hit; in the whole collection about 28% have one here.

SMILES | CYP2C9 activ | CYP2C9 inhib | CYP2C19 inh | CYP2C19 act | PTK2B oligo ant
C=CCn1c(SCC(=O)NC(C)(C)C)nnc1-c1ccccc1O | 0.9 | 11 | 30 | 0.7 | 0.61
O=C(CCc1ccccc1)N1CCN(c2ccccn2)CC1 | x | x | x | x | -0.81
CCCCCC(=O)Nc1ccc2oc(-c3cncc(Br)c3)nc2c1 | 0.9 | 8 | 46 | 0.5 | 0.8
CCOC(=O)N1CCC(NC(=O)C(NC(=O)C2CCC(C)CC2)C(C)CC)CC1 (stereo not drawn) | 0.7 | 26 | 53* | 0.5 | x
Cc1occc1C(=O)NNC(=O)NC12CC3CC(CC(C3)C1)C2 | 1 | -4 | 15 | 0.8 | 3.3
Cc1ccc(C)c2[nH]c(=O)c(CN(Cc3ccco3)S(=O)(=O)c3ccc4c(c3)OCCO4)cc12 | 0.3 | 67* | 75* | 0.2 | 0.14
CCN(CC)CCOC(=O)c1ccc2c(c1)OCCO2 | 1 | 2 | 8 | 0.9 | 0.77
O=C(CCc1ccccc1)Nc1cc(C(F)(F)F)ccc1Cl | 3.9* | -291 | 62* | 0.4 | -1.1
O=C1CN(C(=O)COC(=O)C2CCN(S(=O)(=O)c3ccccc3C(F)(F)F)CC2)c2ccccc2N1 | 1.5 | -51 | 57* | 0.4 | -0.43
N#Cc1c(NC(NC(=O)c2ccco2)C(=O)c2ccccc2)sc2c1CCCC2 (stereo not drawn) | 0.2 | 76* | 16 | 0.8 | -0.32
CCNc1nc(ON=C(C)C)nc(N(C)C)n1 | x | x | x | x | 0.55
Cc1ccc(C2C3CSCC=C3C(C#N)=C(N)C2(C#N)C#N)cc1 (stereo not drawn) | 0.2 | 81* | 29 | 0.7 | -0.41
CC(/C=C/c1ccccc1)NC(N)=O (stereo not drawn) | 0.4 | 61* | 32 | 0.7 | -0.01
CC(C)(c1ccccc1)c1ccc(OCCCNCCO)cc1 | 1.1 | -14 | 20 | 0.8 | -0.53
CCOC(=O)COc1ccc2cc(C(=O)OCC)c(=O)oc2c1 | 1 | 2 | -5 | 1.1 | 0.7
O=C(c1ccccc1Oc1ccccc1)N1CCN(c2ccccc2F)CC1 | 0.1 | 90* | 79* | 0.2 | -1.9
O=C(CC1(O)C(=O)Nc2cc(Cl)cc(Cl)c21)c1ccncc1 (stereo not drawn) | x | x | x | x | 0.52
Cc1ccnc(NC(=O)c2ccc(COc3ccc(Cl)cc3)o2)c1 | 0.7 | 25 | 8 | 0.9 | -0.88
CC(=O)c1ccc(N2CCC(c3cc(-c4ccc(Cl)cc4)n[nH]3)CC2)c([N+](=O)[O-])c1 | 0.4 | 57* | 56* | 0.4 | -2.5
Cc1cccc(NC(=O)CN2C(=O)NC(Cc3ccccc3)C2=O)c1 (stereo not drawn) | 0.4 | 60* | 47 | 0.5 | 0.2
CS(=O)(=O)N(CC(=O)Nc1ccc2c(c1)OCO2)c1ccc2c(c1)OCO2 | 0.7 | 28 | 44 | 0.6 | -1.4
c1ccc2c(c1)ncn2Cc1nnc2sc(-c3ccc4c(c3)OCO4)nn12 | 0.2 | 81* | 8 | 0.9 | 0.37
CN(C)S(=O)(=O)N1CCC(C(=O)O)(c2ccccc2)CC1 | 1 | -1 | -18 | 1.2 | 1.4
O=C(Nc1ccc(-c2nc3ccccc3o2)cc1)c1ccc2c(c1)OCO2 | 0.9 | 15 | 7 | 0.9 | 2.1
O=C1c2[nH]nc(-c3ccccc3O)c2C(c2ccc(F)cc2)N1Cc1ccco1 (stereo not drawn) | 0 | 97* | 84* | 0.2 | -2.6
SMILES | CYP2C9 activ | CYP2C9 inhib | CYP2C19 inh | CYP2C19 act | PTK2B oligo ant
CCOC(=O)Cc1c(C)nc2cc(-c3ccc(Cl)cc3)[nH]n2c1=O | 1 | 2 | -3 | 1 | 1.5
CCOc1ccccc1NC=C1C(=O)OC2(CCCCC2)OC1=O | 2.6* | -163 | 13 | 0.9 | -0.55
CNC(=O)c1ccc(-n2nc(C)cc2-c2ccccc2)cc1 | 0.6 | 37 | 33 | 0.7 | 0.72
O=C(OCC(=O)N1CCN(c2ccccc2)CC1)c1ccco1 | 0.9 | 12 | 25 | 0.7 | 0.23
O=C(Cc1nc(-c2ccc([N+](=O)[O-])cc2)cs1)Nc1ccccc1 | 0.4 | 62* | 30 | 0.7 | -0.08
CC(C)CC(=O)c1c[nH]c(C(=O)NCc2cccs2)c1 | 0.8 | 20 | 11 | 0.9 | 1.2
COc1ccc(S(=O)(=O)Cc2ccc(C(=O)N3CCN(c4cccc(C)c4)C(C)C3)o2)cc1 (stereo not drawn) | 0.1 | 90* | 58* | 0.4 | x
Cc1ccc(-n2nc(C)c3c2OC(N)=C(C#N)C3c2ccncc2)cc1 (stereo not drawn) | 0.8 | 16 | 42 | 0.6 | -0.96
Cc1ccc(C(C)C)c(OCC(=O)N2CCOCC2)c1 | 1.2 | -18 | 36 | 0.6 | -0.16
CSc1cccc(NC(=O)C2CCCN(S(=O)(=O)c3cnc[nH]3)C2)c1 (stereo not drawn) | 0.1 | 93* | 98* | 0 | x
